Screening data as filed in PubChem.
Sampled rows, rich in hits. Any-hit rate of the full collection: about 4.7%.
D1 ag: Allosteric Agonists of the Human D1 Dopamine Receptor: qHTS. HEK293 T-REx D1 cells, calcium flux, agonist mode. AID 504660, 2011. activation, % at 2 µM. hit rate 1% among 360,000; note: 0% is about no effect
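Agonism was scored from calcium flux recorded over 180 s (1 read/s) after pintool compound addition, following a 10-cycle baseline. Cells were inducible force-coupled HEK293 TREx D1, plated overnight at 30 C and loaded with no-wash calcium dye.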
TRHR enhancer: qHTS for Small Molecule Agonists and Allosteric Enhancers of Human TRH Receptor: Primary Screen for Enhancers; Thyrotropin-releasing hormone receptor (Homo sapiens), P34981; enhancement, % at 2 µM; AID 493056, 2011; TRHR cells, fluo-8 calcium fluorescence, EC20 TRH enhancement; hit rate 0.66% among 360,000; in the data active = enhancement above about 30%; note: 0% is about no effect
Target sequence (P34981 whole entry, looked up): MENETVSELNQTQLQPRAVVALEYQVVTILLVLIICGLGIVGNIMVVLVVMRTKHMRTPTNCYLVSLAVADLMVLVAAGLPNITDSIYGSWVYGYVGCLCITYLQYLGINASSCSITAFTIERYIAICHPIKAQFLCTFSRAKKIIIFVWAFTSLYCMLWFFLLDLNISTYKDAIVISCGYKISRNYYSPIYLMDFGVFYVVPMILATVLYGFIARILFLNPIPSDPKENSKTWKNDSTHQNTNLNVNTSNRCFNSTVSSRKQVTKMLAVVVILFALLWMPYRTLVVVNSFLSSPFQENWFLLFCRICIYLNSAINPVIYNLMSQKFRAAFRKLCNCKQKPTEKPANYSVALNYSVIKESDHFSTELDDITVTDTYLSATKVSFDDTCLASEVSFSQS
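Enhancer read-out: after compound pinning and an initial kinetic agonist-mode read, an EC20 of TRH (10 nM final) was injected and fluo-8 calcium signal (Ex 480/Em 530) followed at 1 s/cycle for 100 cycles in TRHR-expressing cells.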
D1 PAM: Potentiators of Human D1 Dopamine Receptor: qHTS; HEK293 TREx D1 cells, calcium flux, dopamine EC20 potentiation; potentiation, % at 10 µM; hit rate 0.036% among 360,000; in the data active = potentiation above about 30%; note: 0% is about no effect
TRHR ag: qHTS for Small Molecule Agonists and Allosteric Enhancers of Human TRH Receptor: Primary Screen for Agonists | Thyrotropin-releasing hormone receptor (Homo sapiens), P34981 | TRHR cells, calcium flux fluo-8, FDSS agonist mode | activation, % at 2 µM | hit rate 0.18% among 360,000 | AID 493084, 2011; note: 0% is about no effect
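Steps: seed TRHR cells overnight; add fluo-8 no-wash Ca dye, RT 30 min–1.5 h; record 10 s baseline; pin-transfer compounds; monitor fluorescence 1 cycle/s for the agonist window. Calcium increases flag candidate agonists.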
D1 antagonist: Antagonist of Human D 1 Dopamine Receptor: qHTS; hit rate 3.2% among 360,000; activity change, negative = inhibition, % at 10 µM; AID 504652, 2011; D(1A) dopamine receptor (Homo sapiens), P21728; HEK293 TREx D1 cells, calcium flux, dopamine EC80; stronger effect = lower value; in the data active = activity change below about -30%; note: % is set by controls: 0 for no effect and ±100 for the full control effect
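Calcium flux readout: force-coupled, inducible Hek293 Trex D1 line, cells induced overnight at 30 C with tetracycline, dye-loaded 30–90 min at RT. Antagonism scored against EC80 dopamine challenge given 180 s after compound.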
Active calls of the source: *; . = no result given. Cut-off read from the data, not from the text of the source, unless noted: active = activation above about 30%; inactive = the rest.

SMILES	D1 ag	TRHR enhancer	D1 PAM	TRHR ag	D1 antagonist
O=C(Nc1ccc(Cl)cc1Cl)c1cc(S(=O)(=O)NCc2ccc3c(c2)OCO3)ccc1F	2	3	-3	1	0
Cc1c(C(=O)NCc2ccccc2Cl)sc2nc3n(c(=O)c12)CCC3	1	-4	-4	0	-7
CC(C)(C)n1nc2c(c1NC(=O)Cc1cccs1)CSC2	2	-1	.	0	-81*
O=C(CCNC(=O)c1ccccc1)N=Nc1c(O)[nH]c2ccccc12	-2	4	-3	0	-9
Cc1c(C)n(Cc2ccc(F)cc2)c2ccc(C(=O)NCCCN3CCOCC3)cc12	7	-8	-19	0	-37*
COc1c2ccc(C(=O)NCCCCc3ccccc3)cc2nn1C	3	4	-8	0	-35*
CS(=O)(=O)N1CCc2cc(C(=O)NCc3ccccc3)ccc21	0	-4	5	0	4
N#Cc1cc(S(=O)(=O)c2ccc(Cl)cc2)c(N)[nH]c1=O	2	-6	-4	-1	-45*
O=C(Nc1cccc2ccccc12)N1CCCN(c2c(Cl)cncc2Cl)CC1	0	-6	-1	0	8
COc1ccc(-n2c(=O)c3ccccc3n(CC(=O)NCCc3ccccc3)c2=O)c(OC)c1	4	-2	0	0	-4
Cc1ccc(NC(=S)N(CCN(C)C)Cc2cccs2)cc1	4	-1	-8	0	-36*
CC(=O)c1ccc(NC(=O)C2CCN(c3nnc(C)c4c(C)n(-c5ccccc5)nc34)CC2)cc1	3	-7	-2	0	1
COc1ccc(NC(=O)C2CCN(S(=O)(=O)c3c(C)noc3/C=C/N(C)C)CC2)cc1	1	-5	-2	0	-34*
CCCOc1ccc(-c2nonc2NC(=O)c2oc3ccc(Cl)cc3c2C)cc1OCCC	-1	-4	0	0	6
CCOc1ccc(-n2c(C)cc(/C=N/NC(=O)C(N)=O)c2C)cc1	-2	4	-5	-1	.
Cc1ccc(S(=O)(=O)NC(CC(C)C)C(=O)NCC(c2ccco2)N2CCCCC2)cc1 (stereo not given)	3	0	-6	-1	13
Cc1cccc(NC(=O)c2oc3ccc(S(=O)(=O)N(C)C4CCCCC4)cc3c2C)c1C	5	-1	0	1	19
CCOC(=O)C1CCC(CN(Cc2ccc(OC)cc2)S(=O)(=O)c2ccc(F)c(C(=O)Nc3ccc(C)c(C)c3)c2)CC1 (stereo not given)	0	-3	-1	0	-4
Cc1cc(NC(=O)NCc2ccc3c(c2)CCN3C(=O)c2ccccc2)ccc1Br	-1	2	2	0	8
O=C(Cc1ccccc1)N/N=C/c1ccc(-c2ccc([N+](=O)[O-])cc2)o1	5	-1	-9	5	-54*
CSc1ccc(C2NC(=O)CCC2[N+](=O)[O-])cc1 (stereo not given)	1	3	-2	0	-33*
CCOC(=O)CC1=C(C(=O)OCC)C(c2cccnc2)C(C#N)=C(N)O1 (stereo not given)	1	33*	-6	0	9
CCC(NC(=O)c1cc(COc2cc(C)c(Cl)c(C)c2)on1)c1ccncc1 (stereo not given)	36*	-1	-4	3	65
COc1ccc(NS(=O)(=O)c2ccc(NC(=O)c3ccccn3)cc2)cc1	11	3	-9	0	-39*
CC(=O)Nc1cccc(OC(=O)COc2ccc(Br)cc2)c1	11	-9	-3	-1	-31*
O=c1[nH]c(Nc2ccccc2)cc2ccccc12	38*	-10	-1	0	34
CCOC(=O)c1cccc(NC(=O)c2cc3ccccn3n2)c1	2	-1	-4	0	13
COc1ccc(C(=O)Nc2cccc(C(=O)N/N=C/c3ccc(OC)cc3OC)c2)cc1	1	-4	-8	0	-48*
O=C(Nc1nc2c(F)cccc2s1)c1ccc2c(c1)OCCO2	3	9	2	1	6
